Results on 16 compounds are retold here after ChEMBL document CHEMBL4513146, “CO-ADD screening of Karazin Kharkiv National University (Ukraine) compounds”.

One assay relates to Staphylococcus aureus. Particulars: Concentration 32 ug.mL-1;; ASSAY_TEST Inhibition of Bacterial Growth; detection method Absorption (OD600); MEDIA CAMHB; plate type 384well; NBS; CORNING #3640; time 18 hr.
Another assay concerns Escherichia coli. Particulars: Concentration 32 ug.mL-1;; ASSAY_TEST Inhibition of Bacterial Growth; detection method Absorption (OD600); MEDIA CAMHB; plate type 384well; NBS; CORNING #3640; time 18 hr.

Measured potencies and affinities stand elsewhere.

Consider `O=C(NCc1ccccc1)c1ccc2nn(CC(=O)N3CCN(c4ccc(F)cc4)CC3)c(=O)n2c1`, for which the values for the Inhibition in the assay on Staphylococcus aureus and with Escherichia coli were 4.28% and -2.47%, respectively.
With `COc1ccccc1Cn1c(=O)c2sccc2n2c(=O)n(Cc3ccccc3)nc12`, the figures for the Inhibition in the assay with Staphylococcus aureus and with Escherichia coli were 4.84% and -5.32%, respectively.
The matching figures for `COc1cccc(-n2ccn3c(-c4ccc([N+](=O)[O-])cc4)nnc3c2=O)c1`: 5.77% and -8.12%.
In the case of `O=C(Cn1nc2c(Sc3ccccc3)nccn2c1=O)Nc1ccc(Br)cc1F`, the Inhibition (in general, the change of the read-out against control, counted positive when it falls) with Staphylococcus aureus is recorded as 5.84%; in the assay on Escherichia coli, -2.08%.
The matching figures for `Cc1ccc(-c2cc3c4nn(CC(=O)Nc5ccccc5Cl)c(=O)n4ccn3n2)cc1`: 2.52% and -6.02%.
With `COc1cccc(Oc2nccn3c(=O)n(CC(=O)Nc4cc(F)ccc4F)nc23)c1`, the results for the Inhibition with Staphylococcus aureus and with Escherichia coli were 10.86% and -7.76%, respectively.
Regarding `CC(C)c1nnc2c(=O)n(CC(=O)Nc3ccc(F)cc3F)c3ccccc3n12`, the Inhibition was 12.23% in the assay with Staphylococcus aureus and 2.42% in the assay with Escherichia coli.
Consider `COc1ccc(N2CCN(C(=O)Cn3nc4c(Oc5cccc(C)c5C)nccn4c3=O)CC2)cc1`, for which the Inhibition with Staphylococcus aureus was 7.43%; with Escherichia coli it was -1.11%.
For `CCCCc1ccc(NC(=O)Cn2nc3c(Sc4ccccc4)nccn3c2=O)cc1`, the Inhibition in the assay with Staphylococcus aureus was 4.84%; in the assay with Escherichia coli, -9.71%.
Taken in the same sequence, the figures for `O=C(Cn1nc2ccc(SCc3ccc(Cl)cc3)nn2c1=O)NCc1ccccc1` were 7.82% and -9.37%.
Taken in the same sequence, the figures for `Cc1cccc(Oc2nc3ccccc3n3c(=O)n(CC(=O)Nc4cccc(C#N)c4)nc23)c1C` were -4.2% and -5.56%.
The matching figures for `COc1ccc(NC(=O)Cn2nc3c(Oc4cccc(OC)c4)nccn3c2=O)cc1`: 14.33% and -3.37%.
On to `CCCc1nnc2c(=O)n(CC(=O)Nc3ccc4c(c3)OCCO4)c3ccccc3n12`, for which the Inhibition in the assay on Staphylococcus aureus is on record as 2.35%; in the assay on Escherichia coli, -7.37%.
The matching figures for `Cc1cc(C)cc(Nc2nc(C)cc3nn(CC(=O)Nc4cccc(Cl)c4)c(=O)n23)c1`: 6.53% and -7.17%.
For the compound `COc1ccc(-c2cc3c4nnc(SCC(=O)Nc5ccccc5F)n4ccn3n2)cc1`, the Inhibition in the assay with Staphylococcus aureus is given as -1.6%; with Escherichia coli it was -2.74%.
The matching figures for `COc1ccc(N(Cc2cccc(Cl)c2)S(=O)(=O)c2ccc3nncn3c2)cc1`: -10.84% and -8.34%.
